These results are taken from PubChem BioAssay (NCI).

Structures are written as SMILES. The panel holds about 83,000 compounds, 20% with a hit somewhere; the sample as a whole holds those more often.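 48-hour exposure, single concentration, 96-well plates; percent growth endpoint where 0 means no net growth. Active: below 10.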 A number with no mark means an inactive call. The source made the active and inactive calls.

Common to all, as to experiment: NCI-60 one-dose screen, 48 h (100 = growth as untreated, 0 = no growth, -100 = all killed)
Details in all cases: 10 µM

Assay [1] concerns DU-145 prostate.
Assay [2] concerns K-562 leukemia.
Assay [3] concerns MDA-MB-231 breast.
For assay [4], the system named is RXF 393 renal.
The test system of assay [5] is SF-268 CNS.
Assay [6] deals with SF-295 CNS.
Assay [7] has as its system SF-539 CNS.
For assay [8], the system named is UACC-257 melanoma.
Assay [9] relates to M14 melanoma.
Assay [10] has as its system HCT-15 colon.
Assay [11] concerns HT29 colon.
Assay [12] has as its system SNB-75 CNS.
Assay [13] relates to SNB-19 CNS.
The test system of assay [14] is U251 CNS.
Assay [15] has as its system PC-3 prostate.
Assay [16] relates to SK-MEL-5 melanoma.
Assay [17] has as its system UACC-62 melanoma.
For assay [18], the system named is LOX IMVI melanoma.
For assay [19], the system named is SK-MEL-28 melanoma.
In assay [20] the test system is MALME-3M melanoma.

As to `CC(C)c1ccc(C(C)C(=O)N(CC2=C(C(C)c3ccccn3)c3ccccc3C2)C(C)C)cc1` (stereo not drawn), the growth in assay [1] is 57.6%; in assay [2] it was 24.5%; in [3], 48.4%; in [4], 45.6%; in [5], 46%; in [6], 25.6%. Further, the growth in assay [7] is 61.4%; in [8], 49.3%; in assay [9], 48.1%; in [10], 30.3%; in [11], 22.3%; in assay [12], 49.3%. In addition, the growth was 58.2% in assay [13]; 36% in assay [14]; 17.9% in assay [15]; 30.2% in assay [16]; 53.4% in assay [17]; 31.1% in [18]. The growth in [19] is 79.7%.

In the case of `COC(=O)CC[C@@H](C)[C@H]1CC[C@H]2[C@@H]3CC[C@@H]4C[C@H](O)CC[C@]4(C)[C@H]3C[C@H](O)[C@]12C`, the growth is 118% in assay [1]; 76.4% in assay [2]; 120% in assay [3]; 110% in [4]; 95.6% in assay [5]; 100% in assay [6]. The growth is 111% in assay [7]; 110% in assay [8]; 102% in [9]; 92.4% in assay [10]; 89% in [11]; 91.4% in assay [12]. The growth was 105% in [13]; 98.6% in [14]; 67.7% in assay [15]; 88.5% in [16]; 87.2% in [17]; 93.6% in assay [18]. Moreover, in assay [19], the growth is 118%.

Take `O=C(O)Cc1ccc(O)c(O)c1`: the growth was 113% in assay [1]; 102% in [2]; 99.2% in assay [3]; 94.2% in assay [4]; 97.6% in assay [5]; 102% in assay [6]. Moreover, the growth was 89.9% in assay [7]; 110% in [8]; 96.5% in assay [9]; 96.4% in [10]; 115% in assay [11]; 68.8% in [12]. Also, the growth is 102% in assay [13]; 109% in assay [14]; 106% in assay [15]; 94.1% in assay [16]; 105% in assay [17]; 107% in [18]. Moreover, the growth in assay [19] was 103%.

Regarding `COc1ccc(-c2nn(-c3cccc(Cl)c3)cc2C=C(C#N)C#N)cc1`, the growth in assay [1] was 3.57% (active); in [2], -13.2% (active); in assay [20], 17.7%; in [3], -40.3% (active); in [4], -5.72% (active); in assay [5], 13.3%. Moreover, the growth in assay [7] is 2.34% (active); in [8], 38.5%; in assay [9] it was -18% (active); in [11], -14.9% (active); in assay [12], 3.23% (active); in assay [13], 16.6%. For the same compound, the growth in assay [15] was 12.6%; in assay [16], 5.8% (active); in [17], 11.1%; in assay [18], -66.5% (active); in [19] it was 17.2%.

As for `CC(=O)Nc1cc2c(cc1Cl)Cc1cc(Cl)ccc1-2`, the growth was 106% in assay [1]; 108% in [2]; 113% in assay [20]; 98.7% in assay [4]; 88.4% in assay [5]; 109% in assay [6]. In addition, the growth in [7] is 88.1%; in assay [8] it was 88.9%; in [9], 106%; in assay [10], 85.9%; in assay [11] it was 99.4%; in assay [12], 64.1%. Also, the growth is 89.1% in assay [14]; 86.1% in [15]; 86.6% in [16]; 89.7% in assay [18]; 104% in [19].

Take `Cc1cc(Br)nnc1Br`: the growth in [1] is 121%; in assay [2], 99.5%; in [3], 92.7%; in assay [4], 120%; in [5], 107%; in assay [6] it was 111%. Also, the growth in [7] was 87.9%; in assay [8], 133%; in [9], 96.8%; in assay [10], 102%; in [11], 113%; in [12] it was 75.4%. In addition, the growth in assay [13] was 110%; in [14], 112%; in [15], 110%; in assay [16], 94.7%; in assay [17], 111%; in assay [18], 108%. Besides, the growth in assay [19] was 114%.

For `Cc1ccc(C)c(COc2cc(NC(=O)c3ccc4c(c3)OCO4)ccc2N(C)S(C)(=O)=O)c1`, the growth was -40.5% (active) in assay [1]; 13.3% in assay [2]; -10.8% (active) in assay [3]; -1.01% (active) in assay [4]; 20.8% in assay [5]; -4.18% (active) in assay [6]. Besides, the growth in assay [7] is -7.46% (active); in assay [8], 66.6%; in [9], -34.2% (active); in [10] it was 11.2%; in assay [11] it was 5.29% (active); in assay [12], 4.74% (active). Moreover, the growth in assay [13] is 18.3%; in assay [14], 12.9%; in assay [15], 26.8%; in [16] it was -42.5% (active); in assay [17], 15.8%; in assay [18], 36%. The growth in assay [19] is 64.6%.

With `Cc1cc(=O)n2nnc3cc(C(F)(F)F)ccc3n12`, the growth is 105% in assay [1]; 99.1% in [2]; 108% in assay [3]; 123% in assay [4]; 107% in [5]; 92.7% in [6]. Also, the growth in assay [7] is 106%; in [8], 106%; in assay [9] it was 113%; in assay [10] it was 101%; in assay [11], 104%; in assay [12] it was 116%. For the same compound, the growth in assay [13] is 109%; in assay [14], 107%; in [15], 101%; in assay [16], 109%; in assay [17], 102%; in [18], 106%. For the same compound, in assay [19], the growth is 118%.
